{
  "source": "PubChem BioAssay AID1672",
  "about": "(Johns Hopkins Ion Channel Center, 2009)",
  "note": "In all, about 310,000 compounds went through this assay and about 2,600 (0.84%) were called active. The sample as a whole holds a higher share of actives than the screen did. Unmarked numbers belong to inactive results.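 How the source made its calls: active means fluorescence ratio B-score at or below minus 3 SD of library scores, with starting-brightness B-score within 2 SD (cut at about -4.2 in these data); inactive means the rest.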",
  "data": [
    {"target": "Inward rectifier potassium channel 2 (Mus musculus) (UniProt P35561)", "sequence (P35561 whole entry, looked up)": "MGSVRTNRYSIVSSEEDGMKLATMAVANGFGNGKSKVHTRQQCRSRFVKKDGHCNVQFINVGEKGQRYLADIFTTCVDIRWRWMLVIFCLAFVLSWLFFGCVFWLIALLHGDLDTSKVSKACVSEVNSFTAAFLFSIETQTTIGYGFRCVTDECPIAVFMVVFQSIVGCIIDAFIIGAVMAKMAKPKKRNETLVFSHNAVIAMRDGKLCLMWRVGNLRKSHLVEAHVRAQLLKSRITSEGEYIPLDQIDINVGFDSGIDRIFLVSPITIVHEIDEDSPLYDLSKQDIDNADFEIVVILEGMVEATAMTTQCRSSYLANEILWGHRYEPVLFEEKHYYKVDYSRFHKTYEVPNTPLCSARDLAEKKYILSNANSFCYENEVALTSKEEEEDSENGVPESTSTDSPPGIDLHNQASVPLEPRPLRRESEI", "assay": "blocks the mouse Kir2.1 inward-rectifier potassium channel (AID 1672);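 further: channel flux triggered by added potassium and thallium sulfate stimulus; B-score of peak minus minimum fluorescence over baseline after thallium stimulus; more negative B-score means stronger Kir2.1 block with less thallium influx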", "settings": "HEK293-Kir2.1, FluxOR thallium flux fluorescence; at 10 µM; hits give low values", "values": [
      {"compound": "COc1ccc(N(Cc2ccccc2)S(=O)(=O)c2cccc(C(=O)O)c2)cc1", "B-score": -0.29},
      {"compound": "C[C@@H](NC(=O)OC(C)(C)C)c1nnc(S(=O)(=O)Cc2ccccc2)o1", "B-score": "-6.48 (active)"},
      {"compound": "C/C(=N\\NC(=O)COc1ccc(C)cc1[N+](=O)[O-])c1ccc2c(c1)OCCO2", "B-score": 0.54},
      {"compound": "Cc1ccc2nc(Nc3ccccc3O)nc(-c3ccccc3)c2c1", "B-score": -0.47},
      {"compound": "CCOC(=O)N1CCN(C(=O)COc2ccc3oc4c(c3c2)CCCC4)CC1", "B-score": 0.58},
      {"compound": "O=C(Oc1ccc(-c2nnco2)cc1)c1ccc(F)c(S(=O)(=O)N2CCOCC2)c1", "B-score": 0.69},
      {"compound": "CCc1ccc(-c2nn(-c3ccccc3)cc2CSC(=N)N)cc1", "B-score": "-10.6 (active)"},
      {"compound": "O=Cc1ccc(Oc2cccc(C(F)(F)F)c2)nc1", "B-score": 0.35},
      {"compound": "Cc1cc(OCC(=O)N(C)c2c(N)n(Cc3ccccc3)c(=O)[nH]c2=O)c(C(C)C)cc1Cl", "B-score": -0.39},
      {"compound": "CC(NC(=O)CNC(=O)Cc1cccc2ccccc12)c1ccc(S(N)(=O)=O)cc1", "note": "(configuration not stated)", "B-score": 1.18},
      {"compound": "CCOC(=O)C1Nc2ccc(C(F)(F)F)cc2C2C=CCC12", "note": "(configuration not stated)", "B-score": 1.69},
      {"compound": "COc1cccc(CNCc2ccc3c(c2)OCO3)c1", "B-score": 0.44},
      {"compound": "O=C(Nc1ccccc1Cl)Nn1cnnc1", "B-score": 1.92},
      {"compound": "Cc1cc2oc3ccc(NCCC4CCCN4C)cc3c(=O)c2cc1C", "note": "(configuration not stated)", "B-score": "-7.66 (active)"},
      {"compound": "COCOc1cc(O)c(C(=O)/C=C/c2ccc(OCOC)c(OCOC)c2)c(OCOC)c1", "B-score": 1.19},
      {"compound": "CCN(CC(=O)NCc1cccs1)C(=O)c1ccc(OC)c(S(=O)(=O)N2CCOCC2)c1", "B-score": -0.52},
      {"compound": "CC(=O)Nc1ccc(NC(=O)CSC2=NS(=O)(=O)c3ccccc3N2)cc1", "B-score": 1.78},
      {"compound": "CCC(c1nnc(SCC(=O)NNC(=O)c2ccccc2)n1Cc1ccccc1)N(C)C", "note": "(configuration not stated)", "B-score": 0.93},
      {"compound": "CN1CCN(CCCCOc2ccccc2-c2ccccc2)CC1", "B-score": "-6.95 (active)"},
      {"compound": "O=C1CSC(c2ccccc2)N1c1nc(-c2ccc(Cl)cc2Cl)cs1", "note": "(configuration not stated)", "B-score": 0.4},
      {"compound": "CSc1ccc(Cl)c(C(=O)OCC(=O)N2CC(C)OC(C)C2)c1", "note": "(configuration not stated)", "B-score": -0.84},
      {"compound": "C=CCNC(=O)C1CC2c3ccccc3C1c1ccccc12", "note": "(configuration not stated)", "B-score": -2.23},
      {"compound": "COc1cc(NC(=O)c2ccccc2NS(=O)(=O)c2ccc(Cl)s2)cc(OC)c1", "B-score": "-4.91 (active)"},
      {"compound": "O=C(Nc1cn(-c2ccccc2)nc1-c1ccccc1)c1ccccc1", "B-score": 0},
      {"compound": "CCN(CC)CCn1c2c(c(SCC(=O)Nc3nc4ccccc4s3)nc1=O)CCCC2", "B-score": 0.03},
      {"compound": "O=C(Nc1ccc(S(=O)(=O)N2CCCCC2)cc1)C1CCN(C(=O)c2ccc(F)cc2)CC1", "B-score": -0.97},
      {"compound": "CCC(C)N(C(=O)CSc1ncnc2c1cnn2-c1ccccc1)C1CCS(=O)(=O)C1", "note": "(configuration not stated)", "B-score": 0.08},
      {"compound": "Fc1ccccc1Cn1cnc(NC(=S)NCCc2ccccc2)n1", "B-score": 1.75},
      {"compound": "O=C(CCl)N(Cc1cccc([N+](=O)[O-])c1)c1cccc(Cl)c1", "B-score": "-5.7 (active)"},
      {"compound": "CCCCCCCCCCOC(=O)Cn1c(COc2cccc(OC)c2)[n+](C)c2ccccc21", "B-score": "-8.13 (active)"},
      {"compound": "Cc1ccc(SC(C)C(=O)NCc2ccc(F)cc2)cc1", "note": "(configuration not stated)", "B-score": -0.79},
      {"compound": "CC(C)(C)c1cc2cccnc2n1Cc1cccc(F)c1", "B-score": "-5.77 (active)"},
      {"compound": "CCN(CC)CCOC(=O)c1ccc(NC(=O)CNC(=O)c2ccccc2)cc1", "B-score": 0.63},
      {"compound": "COc1ccc(CNC(=O)Cc2ccc(-c3ccccc3)cc2)cc1OC", "B-score": 0.77},
      {"compound": "CCOc1cc2ccccc2cc1C(=O)Nc1ccccn1", "B-score": 1.1},
      {"compound": "O=C(CSc1nnc(-c2cccnc2)n1Cc1ccco1)c1ccc(Cl)cc1", "B-score": -3.48},
      {"compound": "COc1ccc(-c2nnc(SCC(=O)Nc3cccnc3Cl)n2C)cc1", "B-score": -1.29},
      {"compound": "N=c1c2c(-c3ccccc3)c(-c3ccccc3)oc2ncn1Cc1ccco1", "B-score": 1.16},
      {"compound": "CC(Nc1nc(N2CCOCC2)nc2ccccc12)c1ccccc1", "note": "(configuration not stated)", "B-score": -0.41},
      {"compound": "NC(N)=Nc1nc(-c2ccccc2)c2cc(Cl)ccc2n1", "B-score": "-10 (active)"},
      {"compound": "CCc1cccc(C)c1NC(=O)COC(=O)CNC(=O)c1cccs1", "B-score": -0.01},
      {"compound": "CC(=O)Nc1ccc(C(=O)NNC(=O)CCCCC(=O)NNC(=O)c2ccc(NC(C)=O)cc2)cc1", "B-score": 0.27},
      {"compound": "COc1cc(C(=O)OCC(=O)N(CC(C)C)C2CCS(=O)(=O)C2)ccc1OCC(C)C", "note": "(configuration not stated)", "B-score": 1.65},
      {"compound": "COc1cccc(C(=O)NCCS(=O)(=O)NCC2CCCO2)c1", "note": "(configuration not stated)", "B-score": 2.76},
      {"compound": "Cc1cc(C)nc(SCc2nnc(SCC(=O)OC3CCCCC3)o2)n1", "B-score": "-6.39 (active)"},
      {"compound": "COc1ccc(CN2CCN(Cc3ccc(OC)c(OC)c3OC)CC2)cc1", "B-score": 0.47},
      {"compound": "COc1ccc(CCNC(=S)N2CCN(S(=O)(=O)c3ccc(F)cc3)CC2)cc1", "B-score": 0.06},
      {"compound": "S=C(NCCc1ccccc1)NCc1ccccc1Cl", "B-score": -2.33},
      {"compound": "COc1ccc2oc(C(=O)OCC(=O)N(CC(C)C)c3c(N)n(Cc4ccccc4)c(=O)[nH]c3=O)c(C)c2c1", "B-score": 0.5},
      {"compound": "COc1ccc(S(=O)(=O)NCCc2c[nH]c3ccccc23)cc1OC", "B-score": -1.99},
      {"compound": "Cc1cc(C)c(S(=O)(=O)c2ccc(F)cc2C)c(=O)[nH]1", "B-score": 0.31},
      {"compound": "COc1cccc(CC2(CO)CCCN(CC3=Cc4cc(OC)ccc4OC3)C2)c1", "note": "(configuration not stated)", "B-score": 0.68},
      {"compound": "Cc1cc(C(=O)CSc2nc(N)cc(=O)[nH]2)c(C)n1CCc1ccc(Cl)cc1", "B-score": -0.26},
      {"compound": "CC(C)(C)Oc1ccccc1Nc1nc(NCCO)nc(N2CCCC2)n1", "B-score": 0.89},
      {"compound": "O=C(CCCN=C1NS(=O)(=O)c2ccccc21)OCC(=O)c1ccc(F)c(F)c1", "B-score": 0.45},
      {"compound": "O=C(NC(Cc1ccccc1)C(=O)N1CCCC(C(F)(F)F)C1)c1ccccc1", "note": "(configuration not stated)", "B-score": -0.03},
      {"compound": "CC(C)(C)CC(C)(C)NCC(O)COCCOc1ccc(Br)cc1", "note": "(configuration not stated)", "B-score": "-6.18 (active)"},
      {"compound": "CCn1c2ccccc2c2cc(NC(=O)C/C(C)=N/NC(=O)c3ccccc3N)ccc21", "B-score": 1.9},
      {"compound": "COc1ccc(S(=O)(=O)NCc2cccnc2)cc1NC(=O)c1ccc(C)cc1", "B-score": -1.69},
      {"compound": "CC1CN(C(=O)CCC(=O)NCc2cccnc2)c2ccccc2O1", "note": "(configuration not stated)", "B-score": -0.67},
      {"compound": "COc1cc(N)c(Cl)cc1C(=O)OCC(=O)c1ccc2c(c1)NC(=O)CO2", "B-score": 0.6},
      {"compound": "CN(CC#CCC(c1ccccc1)c1ccccc1)C(C)(C)C", "B-score": "-5.14 (active)"},
      {"compound": "COc1cc(S(=O)(=O)N2CCN=C2c2ccccc2)ccc1Cl", "B-score": "-5.41 (active)"},
      {"compound": "COc1ccc(C(=O)OCC(=O)c2ccc(Cl)s2)c(OC)c1OC", "B-score": 1.46},
      {"compound": "CC(Nc1nc(N2CCN(CCO)CC2)nc2ccccc12)c1ccccc1", "note": "(configuration not stated)", "B-score": -0.6},
      {"compound": "COc1ccccc1OCC(=O)Nc1ccccc1C(=O)NC1CC1", "B-score": -0.05},
      {"compound": "O=C(CCCN1CCc2[nH]c3ccc(F)cc3c2C1)c1ccc(F)cc1", "B-score": "-7.87 (active)"},
      {"compound": "O=C(Nc1ccccc1Cl)/C(Cl)=C(\\Cl)S(=O)c1ccccc1", "note": "(configuration not stated)", "B-score": "-14.3 (active)"},
      {"compound": "CC(Oc1ccc(F)cc1)C(=O)Nc1ccccc1C(=O)NC1CC1", "note": "(configuration not stated)", "B-score": "-5.66 (active)"},
      {"compound": "Cc1cc(C)c(-c2csc(NC(=O)CCCc3nc4ccccc4c(=O)[nH]3)n2)c(C)c1", "B-score": 0.9},
      {"compound": "Cc1cc(C)c(C)c(S(=O)(=O)Nc2cccnc2)c1C", "B-score": -0.73},
      {"compound": "CN(c1ccc(OCC(=O)O)cc1)S(=O)(=O)c1ccc2ccccc2c1", "B-score": -1.8},
      {"compound": "CC1CCN(C(=O)c2ccc3c(c2)NC(=O)CN3)CC1", "B-score": -1.15},
      {"compound": "O=C1CSc2ccc(S(=O)(=O)NCc3ccccc3)cc2N1", "B-score": -1.97},
      {"compound": "COc1ccc(C#Cc2c(-c3ccc(OC)cc3)oc3ccc(-c4ccc5c(c4)OCO5)cc23)cc1", "B-score": 0.43},
      {"compound": "CC(C)CN(C(=O)c1ccc2c(c1)OCO2)C1CCS(=O)(=O)C1", "note": "(configuration not stated)", "B-score": -2.25},
      {"compound": "O=C(NCc1ccccn1)Nc1ccc(Cl)cc1", "B-score": 0.46},
      {"compound": "Cc1nnc(SCc2ccc(C(=O)c3ccc(Cl)cc3)o2)n1-c1ccccc1", "B-score": "-6.19 (active)"},
      {"compound": "O=C(CSc1ccccc1)Nc1cc(Cl)ccc1Oc1ccccc1", "B-score": -1.22},
      {"compound": "CCOc1ccc(S(=O)(=O)Nc2cccc(C(=O)NCC3(N4CCCCC4)CCCCC3)c2)cc1", "B-score": -0.12},
      {"compound": "Cc1ccc2[nH]c3c(c2c1)CN(C(=O)CN1CCN(c2ccccc2)CC1)CC3", "B-score": 0.62},
      {"compound": "O=C(Nc1cccnc1)c1cc(Cl)ccc1Cl", "B-score": 0.72},
      {"compound": "Nc1ccccc1Sc1ccc(C(F)(F)F)cc1[N+](=O)[O-]", "B-score": -2.03},
      {"compound": "Cc1ccc(S(=O)(=O)NCCC(=O)NC2CCN(Cc3ccccc3)CC2)cc1", "B-score": -1.38},
      {"compound": "Cc1ccc2nc(SCC(=O)Nc3cccc4ccccc34)nc(=O)n2c1", "B-score": -0.81},
      {"compound": "Cc1cccc(CN2CCC(CNC(=O)Nc3ccc(F)c(Cl)c3)CC2)c1", "B-score": "-4.23 (active)"},
      {"compound": "Cc1nnc(SCC(=O)N2CCN(c3ccccc3)CC2)n1-c1ccccc1", "B-score": 0.71},
      {"compound": "O=C(Nc1ccc(N2CCCCC2)cc1)c1cc(S(=O)(=O)N2CCOCC2)ccc1F", "B-score": 0.53},
      {"compound": "COc1cc(OC)c2ccc(=O)oc2c1C(CCN1CCN(c2ccccc2)CC1)c1ccc2c(c1)OCO2", "note": "(configuration not stated)", "B-score": -0.17},
      {"compound": "CC(C)(C)NCCCOc1ccc(Cl)cc1C(C)(C)C", "B-score": -3},
      {"compound": "CC(OC(=O)C1CC(=O)N(Cc2ccccc2)C1)C(=O)Nc1ccccc1[N+](=O)[O-]", "note": "(configuration not stated)", "B-score": -1.36},
      {"compound": "CCCNC(=O)c1onc(CSc2ccc(F)cc2)c1C(=O)NC(C)C", "B-score": -1.25},
      {"compound": "COc1ccnc2c1c(=O)n(Cc1cccc(F)c1)c(=O)n2C", "B-score": 0.78},
      {"compound": "COc1ccccc1CCC(=O)OCC(=O)N1CCN(S(=O)(=O)c2ccc(C)cc2C)CC1", "B-score": -0.28},
      {"compound": "CC1(C)CC(N2CCN(C(c3ccccc3)c3ccccc3)CC2)=CC(=[N+]2CCCCC2)C1", "B-score": "-9.72 (active)"},
      {"compound": "CC1(C)C=Cc2c(ccc3c2OC[C@@H](c2ccc(O)cc2O)C3)O1", "B-score": 0.26},
      {"compound": "O=C(c1ccc(NS(=O)(=O)c2ccc3[nH]c(=O)[nH]c3c2)cc1)N1CCCCC1", "B-score": -0.24}
    ]}
  ]
}
